# Experimental data published in PubChem BioAssay.
# Where “and” joins values, the source holds several entries; their conditions need not be identical. Identical values can stand only once. Results filed as inconclusive are left out. The source holds several records for some structures; these can differ, active in one and inactive in another. Calls of active or inactive are those of the source.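 The calls were made as follows, unless noted: active = compounds whose cell count with miR-34 switched on is under 0.7 times the count with it off; inactive = the rest.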
# Tests used:
# [1] = viability loss in pontine glioma line – cell-based, SU-DIPG-XXV, MIPE5.0, CellTiter-Glo, qHTS, dose response (AID 1347065; cut-off not given, nearly all actives have AC50 up to about 26 µM;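 also: cells exposed to compound for 48 hours before ATP readout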); details: CellTiter-Glo ATP luminescence
# [2] = growth inhibition of DIPG cells – cell-based, MIPE5.0 library, qHTS (AID 1347068; cut-off not given, nearly all actives have IC50 up to about 30 µM;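 as to IC50: cells exposed to compound for 48 hours before viability readout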); details: SU-DIPG-XXV viability
# [3] = viability loss with induced miR-34 in A549 – imaging, A549 dox-inducible miR-34, nuclei and caspase counts, primary screen (AID 1347080); details: A549 miR-34 inducible, Hoechst nuclei count, 48 h
# [4] = MELAS cybrid and Rieske KO viability enhancers – cell-based, MELAS cybrids, Rieske KO mouse fibroblasts, CellTiter-Glo, primary screen (AID 1508586;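 active = mean z-score across replicates of 1.96 or higher in either the MELAS or the Rieske mutant cell line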;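 also: z relative to plate mean and SD of compound and empty wells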); details: low glucose
# [5] = growth inhibition of DIPG cells – cell-based, MIPE4.0 library, CellTiter-Glo luminescence, qHTS (AID 1347066; cut-off not given, nearly all actives have AC50 up to about 30 µM;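 also: cells exposed to compound for 48 hours before readout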); details: SU-DIPG-VI viability, CellTiter-Glo ATP luminescence
# [6] = JHH-DIPG-1 glioma cell viability, MIPE5.0 library, CellTiter-Glo luminescence, qHTS (AID 1347067; cut-off not given, nearly all actives have AC50 up to about 26 µM;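 also: cells exposed to compound for 48 hours before readout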); details: JHH-DIPG-1 glioma viability, CellTiter-Glo ATP luminescence
# [7] = blockers of cellular phospholipid synthesis – cell-based, LOPAC library, screen 4, primary screen (AID 1347384; call rule not given here); details: animal cells, phospholipid biosynthesis inhibition screen; at 10 µM
# [8] = chitosan synthesis blockers in C. neoformans – flow cytometry, Cibacron Brilliant Red staining (AID 1347148; call rule not given here;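 also: compound exposure lasted three days at 37 degrees C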); details: Cryptococcus neoformans chitosan, stronger effect = lower value; at 10 µM unless noted
# [9] = stronger effect = lower value, cell number ratio, induced over uninduced
# [10] = measured here: relative caspase fold change +Dox/-Dox
# [11] = measured here: total cells with miR-34 induction, stronger effect = lower value
# [12] = measured here: total cells without miR-34 induction
# [13] = MELAS cybrid survival, CellTiter-Glo 48 h, stronger effect = higher value
# [14] = Rieske KO mouse fibroblast survival, CellTiter-Glo 72 h
smiles,measurement,setting,value
O=c1[nH]c(=O)n([C@H]2C[C@H](O)[C@@H](CO)O2)cc1F,outcome,[1],inactive
same,outcome,[2],inactive
same,fold change,[3]; [9],1.03 (inactive)
same,fold change,[3]; [10],0.977
same,cell count,[3]; [11],4160
same,cell count,[3]; [12],4020
same,z-score,[4]; [13],-1.41 (inactive) and 0.996 (inactive)
same,z-score,[4]; [14],1.5 and -0.252
CC1=CC(=O)c2ccccc2C1=O,AC50,[5],8.33 µM (active)
same,AC50,[6],33.2 µM (active)
same,outcome,[2],inactive
same,fold change,[3]; [9],1.24 (inactive) and 1.04 (inactive) and 1.27 (inactive)
same,fold change,[3]; [10],0.813 and 0.493 and 0.646
same,cell count,[3]; [11],1500 and 4940 and 494
same,cell count,[3]; [12],1210 and 4760 and 388
same,z-score,[4]; [13],-0.194 (inactive)
same,z-score,[4]; [14],-1.25
C/C=C(/C(=C/C)c1ccc(O)cc1)c1ccc(O)cc1,outcome,[5],inactive
same,AC50,[6],20.9 µM (active)
same,IC50,[2],23.5 µM (active)
same,fold change,[3]; [9],0.888 (inactive) and 0.901 (inactive)
same,fold change,[3]; [10],1.32 and 1.91
same,cell count,[3]; [11],7250 and 10300
same,cell count,[3]; [12],8160 and 11500
same,z-score,[4]; [13],-1.21 (inactive)
same,z-score,[4]; [14],-1.14
CNC[C@H](O)[C@@H](O)[C@H](O)[C@H](O)CO,outcome,[5],inactive
same,outcome,[6],inactive
same,outcome,[2],inactive
same,fold change,[3]; [9],0.909 (inactive)
same,fold change,[3]; [10],1.1
same,cell count,[3]; [11],9480
same,cell count,[3]; [12],10400
same,z-score,[4]; [13],0.108 (inactive) and -0.495 (inactive)
same,z-score,[4]; [14],-0.764 and -1.1
CCC(=O)O[C@]1(C(=O)SCF)[C@H](C)C[C@H]2[C@@H]3C[C@H](F)C4=CC(=O)C=C[C@]4(C)[C@@]3(F)[C@@H](O)C[C@@]21C,outcome,[5],inactive
same,outcome,[6],inactive
same,outcome,[2],inactive
same,fold change,[3]; [9],0.882 (inactive) and 0.864 (inactive)
same,fold change,[3]; [10],0.631 and 0.861
same,cell count,[3]; [11],6550 and 5840
same,cell count,[3]; [12],7420 and 6760
same,z-score,[4]; [13],0.444 (inactive)
same,z-score,[4]; [14],0.72
C#CCN[C@@H]1CCc2ccccc21,outcome,[5],inactive
same,outcome,[6],inactive
same,outcome,[2],inactive
same,fold change,[3]; [9],0.9 (inactive)
same,fold change,[3]; [10],0.614
same,cell count,[3]; [11],8560
same,cell count,[3]; [12],9500
same,z-score,[4]; [13],-0.17 (inactive)
same,z-score,[4]; [14],0.336
CC(C)COCC(CN(Cc1ccccc1)c1ccccc1)N1CCCC1 (stereo unspecified),AC50,[1],18.6 µM (active)
same,AC50,[6],18.6 µM (active)
same,IC50,[2],16.6 µM (active)
same,outcome,[7],inactive
same,z-score,[4]; [13],-1.13 (inactive) and -0.882 (inactive)
same,z-score,[4]; [14],-0.167 and 0.23
CC1(C)O[C@H]2CC(=O)OC[C@]23[C@H]2CC[C@@]4(C)[C@H](c5ccoc5)OC(=O)[C@H]5O[C@]54[C@]2(C)C(=O)C[C@@H]13,outcome,[5],inactive
C[C@H]1O[C@@H](n2cc(F)c(=O)[nH]c2=O)[C@H](O)[C@@H]1O,outcome,[5],inactive
same,outcome,[6],inactive
same,outcome,[2],inactive
same,fold change,[3]; [9],1.04 (inactive) and 0.788 (inactive)
same,fold change,[3]; [10],0.632 and 1.14
same,cell count,[3]; [11],3620 and 3400
same,cell count,[3]; [12],3490 and 4310
same,outcome,[7],inactive
same,z-score,[4]; [13],0.0159 (inactive)
same,z-score,[4]; [14],-0.832
OC[C@H]1O[C@@H](O[C@@H]2[C@@H](CO)O[C@](O)(CO)[C@H]2O)[C@H](O)[C@@H](O)[C@H]1O,outcome,[5],inactive
same,outcome,[6],inactive
same,outcome,[2],inactive
same,fold change,[3]; [9],0.922 (inactive)
same,fold change,[3]; [10],1.95
same,cell count,[3]; [11],11500
same,cell count,[3]; [12],12500
O=C1N(c2ccccc2)c2ccccc2C1(Cc1ccncc1)Cc1ccncc1,outcome,[5],inactive
same,outcome,[6],inactive
same,outcome,[2],inactive
same,fold change,[3]; [9],1.1 (inactive) and 0.81 (inactive) and 0.995 (inactive)
same,fold change,[3]; [10],1.28 and 1.84 and 1.46
same,cell count,[3]; [11],10000 and 7730 and 7820
same,cell count,[3]; [12],9180 and 9540 and 7860
same,outcome,[7],inactive
COc1cc(/C=C/C(=O)CC(=O)/C=C/c2ccc(O)c(OC)c2)ccc1O,AC50,[1],20.9 µM (active)
same,fold change,[3]; [9],0.955 (inactive)
same,fold change,[3]; [10],1.47
same,cell count,[3]; [11],6170
same,cell count,[3]; [12],6460
same,fold fluorescence,[8],8.92 [at 135.7 µM] (inactive)
COc1ncnc(NS(=O)(=O)c2ccc(N)cc2)c1OC,outcome,[5],inactive
same,outcome,[6],inactive
same,outcome,[2],inactive
same,fold change,[3]; [9],0.905 (inactive) and 0.917 (inactive) and 0.89 (inactive)
same,fold change,[3]; [10],0.874 and 2.12 and 1.28
same,cell count,[3]; [11],9490 and 11800 and 9350
same,cell count,[3]; [12],10500 and 12900
same,z-score,[4]; [13],0.681 (inactive) and -0.67 (inactive)
same,z-score,[4]; [14],0.678 and -1.38
CC/C(=C(/CC)c1ccc(O)cc1)c1ccc(O)cc1,outcome,[1],inactive
same,outcome,[2],inactive
same,z-score,[4]; [13],0.343 (inactive) and 0.665 (inactive)
same,z-score,[4]; [14],-0.0589 and -0.544
COc1ccc(C(=O)CC(=O)c2ccc(C(C)(C)C)cc2)cc1,outcome,[1],inactive
same,outcome,[6],inactive
same,outcome,[2],inactive
same,fold change,[3]; [9],0.967 (inactive) and 0.867 (inactive)
same,fold change,[3]; [10],0.938 and 3.78
same,cell count,[3]; [11],7480 and 11300
same,cell count,[3]; [12],7740 and 13000
same,z-score,[4]; [13],-0.399 (inactive) and 2 (active)
same,z-score,[4]; [14],0.325 and 0.254
CC(=O)N(O)CCCCCNC(=O)CCC(=O)N(O)CCCCCNC(=O)CCC(=O)N(O)CCCCCN,AC50,[1],13.2 µM (active)
same,outcome,[2],inactive
same,fold change,[3]; [9],0.985 (inactive) and 0.882 (inactive) and 0.874 (inactive)
same,fold change,[3]; [10],1.2 and 0.413 and 4.36
same,cell count,[3]; [11],4610 and 9190 and 10300
same,cell count,[3]; [12],4680 and 10400 and 11800
same,z-score,[4]; [13],-0.752 (inactive) and -0.803 (inactive)
same,z-score,[4]; [14],-0.313 and -1.18
